From ChEMBL document CHEMBL3433997, “St. Jude Leishmania screening dataset” (2016)

biological target: Glucose transporter (Leishmania mexicana) (UniProt O61059); experiment: ST_JUDE_LEISH: Cytotoxicity at 2uM final concentration against transgenic Leishmania Mexicana promastigotes LmGT2 that are glucose transport deficient and complemented with the L. Mexicana glucose transporter 2. Activity is measured by DNA content using SYBR green in vitro; format: functional

Compound	inhibition [%]
CN1CCC(C(=O)Nc2ccc(-c3ccc(-c4nc5ccccc5[nH]4)s3)cc2)CC1	0.49
COc1ccc2nccc([C@@H](O)CN3CCC(NCc4ccc5c(c4)NC(=O)CS5)CC3)c2c1	-0.16
O=C(NCc1cccc2ccccc12)C1CCCN(C(=O)c2ccc(O)c(-c3ccc(Cl)c(Cl)c3)c2)C1 (stereo not given)	1.88
O=C(NCc1ccc(Cl)c(Cl)c1)c1ccc(C2CCCN(Cc3ccc4[nH]cnc4c3)C2)cc1 (stereo not given)	6.17
CCOc1cc(C(=O)NCc2ccc(Cl)c(Cl)c2)ccc1-c1nc2cc(Cl)ccc2[nH]1	7.21
CCCNS(=O)(=O)c1ccc(NC(=O)C(C)Oc2ccc([N+](=O)[O-])cc2)cc1 (stereo not given)	-4.88
OC(c1cccc(OCc2ccccc2)c1)C1CN(CCc2ccccc2)CCC1(O)c1ccccc1 (stereo not given)	-0.2
CCNc1cc(C(=O)N[C@@H](Cc2ccccc2)[C@H](O)CNC(C)CC(C)C)c(F)c(N2CCCCS2(=O)=O)c1 (stereo not given in full)	2.55
O=C(CC(c1ccccc1)c1ccccc1O)N1CCOCC1 (stereo not given)	-0.06
COc1ccc2nccc([C@@H](O)CN3CCC(NC(=O)C(c4ccsc4)N4CCN(c5ccccc5)CC4)CC3)c2c1 (stereo not given in full)	1.54
Cc1cc(NCc2ccccc2)nc2cc(O)ccc12	7.14
CC(C)CCN(Cc1cncn1Cc1cccc(Cl)c1)C(=O)c1cncc(-c2ccccc2)c1	5.78
Cc1ccc(-c2nc3cc(C(=O)NC4CCC(N5CCCc6ccc(C#N)cc6C5)CC4)ccc3[nH]2)cc1 (stereo not given)	5.12
O=C(/C=C/c1ccc(Cl)c(Cl)c1)NCCCCCN1CCC(NC(=O)c2ccc(F)cc2F)CC1	-1.5
O=C(Nc1cccc(C(F)(F)F)c1)NC1CCN(c2ccnc3ccccc23)C1 (stereo not given)	6.33
O=C(Nc1ccc(Cn2ncc(N3CCCNCC3)c(Cl)c2=O)cc1)Nc1ccc(SC(F)(F)F)cc1	-1.22
CCCc1cn2c3c(cc(C(=O)N[C@@H](Cc4ccccc4)[C@H](O)CNC4CCOCC4)cc13)N(CC)S(=O)(=O)CC2	1.03
CN(C)c1ccc(CN2CCC(NC(=O)c3ccc(-c4cccc(C(F)(F)F)c4)s3)CC2)cc1	5.11
O=C(Nc1cccc(N2CCC(NCCCc3ccncc3)CC2)c1)c1cccc(C(F)(F)F)c1	4.83
C[C@H](Cc1ccc(OCCNC[C@H](O)c2cccc(Cl)c2)cc1)NC[C@H](O)c1ccc(Cl)c(Cl)c1	3.19

Compound	inhibition [%]
COc1cc(NC(=O)c2sc(-c3ccc(Cl)cc3)cc2NC(=O)CN2CCCC2)ccc1OCCN1CCCC1	4.39
Cc1cc(NCCc2cccc(F)c2)nc(NC(=N)Nc2cccc(C(F)(F)F)c2)n1	2.41
CCN(CC)c1nc(Nc2cc(C)ccc2C)nc(Nc2ccccc2O)n1	4
O=C(NCc1cc2c(cc1Cl)OCO2)c1ccc(CNC2CCN(Cc3ccccc3)CC2)cc1	0.48
c1ccc(Oc2ccc(Nc3ccnc4cc(-c5csc(CNCCN6CCOCC6)n5)ccc34)cc2)cc1	-0.68
Cc1nn(CCOC(=O)NC(NCC2COc3ccccc3O2)C(Cl)(Cl)Cl)cc1[N+](=O)[O-] (stereo not given)	-1.73
Fc1ccc2[nH]c(-c3ccc(-c4ccc(CNCCc5cccnc5)cc4)s3)nc2c1	3.21
Cc1ccc(CNC(=O)[C@H](Cc2ccccc2)Nc2ccnc(NCC3CCCCC3)n2)cc1	3.01
Cc1cc(NC(=O)Nc2ccc(I)c(OCCN(C)C)c2)ccc1Br	6.57
Cc1ccc(CNC(=O)[C@H](CCCN)Nc2cc(C)nc(Nc3ccccc3)n2)cc1	7.78
Cc1ccc(Oc2ccc(CNc3nc(Nc4cccc(F)c4)nc(Nc4cccc(F)c4)n3)cc2)cc1	4.75
CCCCc1ccc(NC(=O)Nc2cccc(CCNCc3ccccc3)c2)cc1	10.2
OCC1CCN(Cc2cccc(-c3cccc(-c4nc5cc(C(F)(F)F)ccc5[nH]4)c3)c2)CC1	0.14
CCc1cn2c3c(cc(C(=O)N[C@@H](Cc4cccc(Cl)c4)[C@H](O)CNC4CCOCC4)cc13)N(C)S(=O)(=O)CC2	1.44
Cc1cccc2nc(-c3cccc(-c4cccc(NC(=O)c5cncn5C)c4)c3)[nH]c12	4.6
Cc1nc(N/C(N)=N/C(=O)NC2CCCCC2)nc2ccccc12	6.66
Cc1ccc(C2CCN(CCCCNC(=O)c3ccc(-c4ccc(C(F)(F)F)cc4)cc3)CC2)c(O)c1	-0.78
C[C@@H](CC1CCCCC1)NCc1cccc(NS(=O)(=O)c2ccc(O)c(-c3ccno3)c2)c1	14.5
Cc1cc2c(/C=C/C(=O)NC3CCC(CCN4CCc5ccc(C#N)cc5CC4)CC3)cccc2[nH]1 (stereo not given)	3.25
O=C(CSc1nn(-c2ccccc2)c(=S)s1)c1c[nH]c2ccccc12	2.3
